High-throughput results: PubChem, National Center for Advancing Translational Sciences (NCATS)
Compounds with a hit are over-represented: about 3.1% of the library has one in this group of screens.
GLS inhibitor – glutaminase GLS (human) inhibition; O94925; GLS enzymatic activity, qHTS titration; Potency, µM (top dose mostly 45.5 µM), without a hit: top-dose activity change, negative = inhibition, actives largely listed as inhibitors; hit rate 0.21% among 410,000; AID 624170; note: potency is the fitted concentration of half-maximal effect
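hKGA; 45 mM KH2PO4 pH 8.2 + 0.02% Tween-20; cpd via pin tool; 1 mM Gln soln; GluOx/HRP/Amplex Red; RT 30 min; fluor. t0 & final.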
KAT2A inh – inhibitors of human GCN5L2 histone acetyltransferase; Q92830; Potency, µM (series often up to 58.9 µM), for the others: at the highest dose activity change, negative = inhibition, usual class: inhibitors; hit rate 0.21% among 390,000; AID 504327; GCN5L2 HAT assay, ThioGlo1 CoA-SH fluorescence; note: potency is the fitted concentration of half-maximal effect
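Enzyme at 20nM final was mixed with library compounds for 15 min at room temperature. Peptide H3(1-25) at 75uM, acetyl-CoA at 70uM and ThioGlo1 at 50uM were then added. Plates were read immediately and after 20 min (Ex340nm/Em540nm).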
VDR inh – blocks the human vitamin D receptor; P11473; VDR-SRC2-3 peptide fluorescence polarization, 2 h; Potency, µM, inactives show max response, negative = inhibition, usual class: inhibitors; hit rate 0.93% among 400,000; AID 504847; note: potency is the fitted concentration of half-maximal effect
Target sequence (P11473 whole entry, looked up): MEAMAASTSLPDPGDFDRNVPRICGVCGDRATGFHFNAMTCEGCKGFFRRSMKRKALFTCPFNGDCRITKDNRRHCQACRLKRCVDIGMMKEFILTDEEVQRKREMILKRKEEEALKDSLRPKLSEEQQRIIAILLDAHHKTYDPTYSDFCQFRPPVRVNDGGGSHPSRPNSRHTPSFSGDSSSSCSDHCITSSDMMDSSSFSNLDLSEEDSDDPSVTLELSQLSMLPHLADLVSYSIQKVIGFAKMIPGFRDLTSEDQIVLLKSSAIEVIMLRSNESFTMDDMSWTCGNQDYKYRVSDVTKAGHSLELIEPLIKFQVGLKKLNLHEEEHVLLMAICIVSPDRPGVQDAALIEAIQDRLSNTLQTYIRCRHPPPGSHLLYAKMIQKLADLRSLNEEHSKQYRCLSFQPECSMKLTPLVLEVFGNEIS
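Fluorescence polarization assay of small-molecule disruption of VDR binding to coregulator peptide SRC2-3. Compounds and controls pin-transferred, then read after 2 h incubation at ambient room temperature.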
PLK1 PBD block – PLK1 (human) polo-box domain binding inhibition; hit rate 2.8% among 360,000; AID 720504; Potency, µM, for inactives: max response, negative = inhibition, most hits filed as inhibitors; P53350; Plk1 PBD binding of FITC phosphopeptide, fluorescence polarization; note: potency is the fitted concentration of half-maximal effect; series mostly up to about 57 µM; nearly all actives have a fitted effect of over 65% in size
PI4K2A block – blocks human PI4K2A kinase activity; Q9BTU6; purified PI4K2A, ADP-Glo luminescence, 1 h; hits give low values; activity change, negative = inhibition, % at 76.9 µM; hit rate 0.13% among 420,000; in the data active = activity change below about -50%; inconclusive = mostly about -30% to -49%;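 note: -100% = wells without enzyme as full effect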
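Compounds are screened against recombinant PI4K2A using PI as substrate and ATP, the latter dispensed at 300 microM. Reactions run one hour at ambient temperature before ADP-Glo detection; full inhibition defined by wells lacking enzyme.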
Starred values were filed as active, the others as inactive; ? = inconclusive; . = not tested or not shown; [ ] = remark or other dose. Unless noted, calls come from the whole dose curve; as a rule, active = well fitted curve in the direction sought with a large enough effect; inconclusive = small, poorly fitted or top-dose-only effect, or another doubt; inactive = no such curve, though single readings can be large; an effect the other way counts as inactive or inconclusive. Unless noted, % is set by controls: 0 for no effect and ±100 for the full control effect.

SMILES | GLS inhibitor | KAT2A inh | VDR inh | PLK1 PBD block | PI4K2A block
O=C(Cc1ccsc1)Nc1ccccc1F | 0.3% | -1.0% | ? | 26.7µM* | -4.1
CC(=O)c1ccc(N2CCN(S(=O)(=O)c3cccc4nsnc34)CC2)cc1 | -13.0% | -2.7% | -6.3% | 26.7µM* | 0.2
CCOC(=O)C1Nc2ccc(C(F)(F)F)cc2C2c3ccccc3CC12 (stereo unspecified) | -3.6% | . | 50.1µM* | -8.3% | -1.4
Cc1ccc2c(=O)cc(C(=O)Nc3ccc(S(=O)(=O)N4CCCCCC4)cc3)oc2c1C | -1.3% | -6.9% | 6.4% | . | 0.6
O=C(Oc1cc(-c2ccccc2)no1)c1ccc(Cl)cc1 | 27.4% | -2.6%[0.501 µM] | 5.8% | 23.8µM* | -6.4
CC1(C)Cc2c(C#N)c(N3CCN(C(=O)c4ccccc4Cl)CC3)nc(-c3ccco3)c2CS1 | 7.7% | ? | -18.7% | ? | -52.6*
CCOC(=O)CSc1nc2c(sc(=S)n2-c2ccc(CC)cc2)c(=O)[nH]1 | 3.7% | 0.4% | -10.2% | -25.2% | -0.6
O=C(Cn1cc(C(F)(F)F)ccc1=O)N/N=C/c1ccc(F)cc1 | -7.1% | -3.6% | 11.5% | -1.5% | 3.8
Cc1ccc(C(=O)Nc2cc(S(=O)(=O)N3CCOCC3)ccc2N2CCCC2)cc1 | 11.1% | 0.5% | 0.3% | 0.6% | -0.6
c1nc(NCC2CCCCO2)c2cc(-c3ccc4c(c3)OCO4)ccc2n1 (stereo unspecified) | . | . | . | . | 2.7
COC(=O)[C@]12C[C@H](CC(=O)N3CCCC3)C(=O)N(CCC3=CCCCC3)C1=C[C@H](C(C)C)O[C@@H]2C1CC1 | . | . | . | . | -0.8
COc1ccc(NC(=S)c2ccc(N(C)C)cc2)cc1 | 6.9% | -5.0% | -0.7% | ? | 5.1
CCN=c1scc(C)n1/N=C/c1ccc(O)c(O)c1O | -16.7% | -6.0% | -11.6% | 6.7µM* | -12.0
Cc1ccc([C@H]2C(C(=O)O)=CC[C@@H](c3cccc(Cl)c3)N2S(=O)(=O)c2ccc(C)cc2)cc1 | 17.3% | . | -15.9% | ? | -2.9
Oc1ccc(Nc2ccc3ccccc3c2)cc1 | 14.1µM* | . | ? | ? | -5.9
Cn1c(N2CCC(C(N)=O)CC2)nc2c1c(=O)n(Cc1ccc(Cl)cc1)c(=O)n2C | ? | -6.4% | -28.5% | -9.1% | 3.9
COc1ccc(CCNC(=O)c2c[nH]n3c(=O)c(Cc4ccccc4Cl)c(C)nc23)cc1OC | 1.0% | 28.2µM* | 7.0% | . | 0.4
CCOC(=O)C1=C(C)N=c2s/c(=C\c3ccc(OCC(=O)O)cc3)c(=O)n2C1c1ccccc1OC (stereo unspecified) | 21.4% | -23.0% | ? | -11.2% | 5.6
CCCCCOC(=O)Nc1nc(=O)n(C2O[C@H](C)[C@@H](O)[C@@H]2O)cc1F (stereo partly specified) | -8.9% | -24.9% | -1.9% | . | .
COc1ccc(/C=N/NC(=O)CCN2CCN(c3ccccc3)CC2)c(OC)c1OC | -6.5% | 0.2% | 9.5% | -2.3% | -2.2
O=C(NCC(=O)N1CCN(C/C=C/c2ccccc2)CC1)c1ccc(Br)cc1 | -2.3% | -0.5% | -1.9% | -8.5% | 3.7
Cc1ccc(CNC(=O)c2nn(C)c3c2CS(=O)(=O)c2ccccc2-3)cc1 | 17.9% | -3.5% | -26.2% | 29.9µM* | 0.8
Cc1cc(O)c2c(c1O)C(=O)[C@]13C(=C2O)C(=O)[C@@H]2[C@@H](O)[C@H]1[C@@H]1[C@H](O)[C@H]3C(=O)C3=C(O)c4c(O)cc(C)c(O)c4C(=O)[C@]312 | 6.31µM* | ? | -7.9% | 29.9µM* | -63.5*
CN(C)c1ccc(NC(=S)c2ccc3ccccc3n2)cc1 | -23.7% | ? | ? | 1.06µM* | 4.4
Cc1cc(C)c2nc(NNC(=O)c3cc(=O)c4ccccc4o3)sc2c1 | 11.8% | -8.5% | 39.8µM* | -26.2% | -1.8
SMILES | GLS inhibitor | KAT2A inh | VDR inh | PLK1 PBD block | PI4K2A block
C=CCN1C[C@@H](COCc2ccccc2)Oc2cc(F)ccc2S1(=O)=O | . | . | . | . | 2.5
CC(=O)c1ccc(NC(=O)CSc2nnc(-c3ccncc3)n2-c2ccccc2)cc1 | -5.9% | -7.0% | 13.9% | . | 2.2
Cc1ccc(C)c(NC(=O)c2ccc3c(c2)CCN3S(=O)(=O)c2ccccc2)c1 | 0.0% | -9.1% | 5.1% | . | 0.1
Cc1nc2scc(C)n2c(=O)c1S(=O)(=O)NC(C)c1ccccc1 (stereo unspecified) | -24.6% | -13.2% | ? | 18.9µM* | -0.8
COc1ccc(C(=O)NC(=S)SCC(=O)O)cc1 | 7.7% | 0.5% | 2.8% | 18.9µM* | -19.7
Cc1cc(S(=O)(=O)c2ccc(Cl)cc2)nc(S(=O)(=O)c2ccc(Cl)cc2)c1C#N | 6.1% | . | . | 2.67µM* | -1.0
